Bioassay records (PubChem)
Lassa entry inh – Lassa virus entry inhibition; Lassa virus pseudotype entry inhibition, cell reporter; Potency, µM (top dose mostly 37.9 µM), inactives show at the highest dose activity change, negative = inhibition, hits mostly inhibitors; actives 1.2% (n = 300,000); AID 540256; calls by dose curve; tested in HEK293 cells; also: nearly all actives have a fitted effect of over 50% in size
FMDV antiviral – antivirals against foot and mouth disease virus. FMDV antiviral cell-based qHTS. Potency, µM (titrated, usually from 57.9 µM), without a hit: at the highest dose activity change, negative = inhibition, hits mostly inhibitors. AID 1159524. actives 1.2% (n = 410,000); calls by dose curve; tested in HEK293T cells; also: read-out not given here; nearly all actives have a fitted effect of over 45% in size
HCV inh – blocks hepatitis C virus | Huh7.5.1 HCVcc-Cre infection, luciferase reporter, 44 h | Potency, µM (series often up to 41.8 µM), for inactives: at the highest dose activity change, negative = inhibition, most hits filed as inhibitors | actives 3.4% (n = 340,000) | AID 651820
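Seed cells (1,000/well) for 4 h; treat with compound and infect with HCVcc-Cre, moi about 0.5. Incubate 44 h, then detect luciferase activity.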
MARV entry inh – Marburg virus entry inhibition; AID 540276; Potency, µM (top dose mostly 37.8 µM), without a hit: at the highest dose activity change, negative = inhibition, usual class: inhibitors; Marburg virus pseudotyped entry inhibition, cell reporter; actives 1.8% (n = 300,000); calls by dose curve; tested in HEK293 cells
Sm TGR inh – blocks Schistosoma mansoni thioredoxin glutathione reductase. Q962Y6. purified TGR, DTNB reduction, TNB absorbance 405 nm. Potency, µM (titrated, usually from 114 µM), inactives show top-dose activity change, negative = inhibition, most hits filed as inhibitors. actives 3% (n = 360,000). AID 485364; also: nearly all actives have a fitted effect of over 60% in size
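TGR 20 nM + NADPH 100 uM (dispensed conc.), cpd preinc 15 min RT; start with NADPH (500 uM addition) then DTNB (15 mM addition). Kinetic TNB absorbance, 405 nm filter. Four-parameter Hill fit across titration.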
RE007 growth inh – less growth of the S. pombe RE007 Vpr strain; S. pombe RE007 Vpr strain, BacTiter-Glo ATP luminescence, 24 h; Potency, µM (titrated, usually from 92.2 µM), inactives show at the top dose activity change, negative = less growth, usual class: inhibitors; actives 0.21% (n = 360,000); AID 651644; active = well fitted falling curve with a large enough effect; inconclusive = small, poorly fitted or top-dose-only effect; inactive = no such curve, though single readings can be large or run the other way; also: nearly all actives have a fitted effect of over 50% in size
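Fission yeast strain RE007, carrying one chromosomally integrated HIV-1 vpr copy, was seeded at OD 0.01 in PMG+AL medium with 23 nL pinned compound. After 24 h at 30 °C and 99% humidity, viability was read by BacTiter-Glo luminescence.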
An asterisk follows results filed as active; ? = inconclusive; . = no result shown; ! = not active in a repeat; [ ] = dose if it differs, or a comment. Only some compounds are listed: those with a hit (about 7.2% of all), similar ones and a draw of the others. Unless noted, calls follow the shape of the dose curve; as a rule, active = well fitted curve in the direction sought with a large enough effect; inconclusive = small, poorly fitted or top-dose-only effect, or another doubt; inactive = no such curve, though single readings can be large; an effect the other way counts as inactive or inconclusive. % is scaled to controls: 0 for no effect and ±100 for the full control effect; potency is read from the fitted curve at half-maximal effect.

SMILES | Lassa entry inh | FMDV antiviral | HCV inh | MARV entry inh | Sm TGR inh | RE007 growth inh
CC(=O)OC[C@H]1O[C@H](C#Cc2ccc(C)cc2C)C=C[C@H]1OC(C)=O | -33%[14.3 µM] | . | . | -2%[14.2 µM] | . | .
Cc1ccc(NC(=O)c2ccc3c(c2)OCCO3)cc1S(=O)(=O)Nc1cccc(Cl)c1 | ? | 10% | 10µM* | ? | -12% | 8%
CCCOc1ccc(NC(=O)CC2C(=O)N(c3ccc(F)cc3)C(=O)N2CC(C)C)cc1 (configuration not stated) | -14%[46.1 µM] | -10% | . | . | 3% | .
CCCN1C(=O)/C(=C/c2ccc(C)o2)SC1=Nc1ccc(OCC)cc1 | -13% | -13% | 7% | 12% | ? | -22%
CCN(C(=O)CSc1nc2ccccc2n1CC(=O)Nc1cccc(C#N)c1)c1ccccc1 | ? | -2% | . | . | 1% | .
Cc1cc(N2CCOCC2)ccc1/C=C\[N+](=O)[O-] | 21µM* | ? | ? | ? | 20µM* | 7.9µM*
COc1ccccc1-n1c(CCC(=O)O)ccc1-c1ccccc1 | . | 1% | -2% | . | 28µM* | -1%
COc1ccc(NC(=O)Cn2c(SCc3ccc(C)cc3)nc3cccnc32)cc1OC | ? | -15% | . | . | 0% | .
CN(C(=O)c1ccccc1)c1nc2ccccc2s1 | ? | -59% | -17% | 8.9µM* | 4% | ?
COc1ccc(OC)c(-c2noc(N3CCN(c4ccc(Cl)cc4)CC3)n2)c1 | -2%[46.1 µM] | -19% | . | . | 1% | .
CCOC(=O)c1c(C)oc2nc(C)nc(NCCCN3CCN(c4ccccc4OC)CC3)c12 | ? | -16% | . | . | -2% | .
C=Cc1c(C)c2cc3[nH]c(cc4nc(cc5nc(cc1[nH]2)C(C)=C5CCC(=O)O)C(CCC(=O)O)=C4C)c(C)c3C=C | ? | ? | -15% | 7.9µM*! | ? | -2%[18.4 µM]
COc1cc(NC(=O)c2nccn2C)cc(C(=O)Nc2cccc(C(F)(F)F)c2)c1 | . | -4% | 2.5µM* | . | -1% | -6%
O=C1OC(Nc2nc(-c3ccc(F)cc3)cs2)c2ccccc21 (configuration not stated) | 1%[46.1 µM] | -19% | -7% | ? | 4µM* | 5%
O=C(Nc1ccccc1-c1nc2ccccc2o1)c1ccc2c(c1)OCCO2 | . | . | . | -1% | . | .
Cc1cc(C)nc(NS(=O)(=O)c2ccc(NC(=O)COc3ccc(C(C)(C)C)cc3)cc2)n1 | 24%[46.1 µM] | 72% | . | ? | 8% | .
COC(CN(C)C(=O)c1ccc(CS(=O)(=O)c2ccccc2C)o1)OC | -16%[46.1 µM] | -1% | 19% | 5%[46.1 µM] | 50µM* | 18%
CCOc1ccc(CNC(=O)Cn2c(=O)c3cccn3c3ccc(F)cc32)cc1OC | 7%[46.1 µM] | 0% | . | . | -5% | .
Cc1noc(C)c1C(=O)Nc1cc(S(=O)(=O)N2CCCCC2)ccc1N(C)C | 27%[46.1 µM] | 1% | ? | 1% | -18% | 15%
CC(C)Cn1c(N)c(C(=O)COC(=O)/C=C/c2cccs2)c(=O)n(C)c1=O | ? | 18µM* | 4µM* | ? | -10% | 5%
NS(=O)(=O)c1ccc(Sc2nc3ccccc3s2)c([N+](=O)[O-])c1 | -8% | ? | 22µM* | ? | 45µM* | -8%
CCC1CCCCN1CCCNC(=O)c1ccc2c(c1)N(Cc1ccc(Cl)cc1)C(=O)c1ccccc1S2(=O)=O (configuration not stated) | ? | -14% | . | ? | 4% | .
CCOc1ccc2[nH]c(=O)c(CN(Cc3nnnn3Cc3ccco3)C3CCCCC3)cc2c1 | ? | -23% | ? | 10µM* | 5.6µM* | 3%
Cc1ccc[n+](-c2nc([O-])sc2C=O)c1 | -3% | -5% | -6% | -11%[46.1 µM] | -15% | -19%
COc1ccc(CNn2c(C)nc3ccccc3c2=O)cc1 | 1% | . | -26% | ? | -16% | -10%
SMILES | Lassa entry inh | FMDV antiviral | HCV inh | MARV entry inh | Sm TGR inh | RE007 growth inh
COc1ccc(OC)c2sc(N3CCN(C(=O)CCS(=O)(=O)c4ccc(F)cc4)CC3)nc12 | -25%[46.1 µM] | ? | . | . | 3% | .
COc1cc(/C=C/C(=O)c2ccc(C)cc2)ccc1OCC#N | 10µM* | ? | ? | ? | -3% | -24%
CCc1ccc(NCc2cc3cc4c(cc3n(CC(=O)Nc3cccc(OC)c3)c2=O)OCO4)cc1 | -5%[46.1 µM] | 10% | . | . | -17% | .
COc1ccc(CNC(=O)c2noc(C(C)C)c2[N+](=O)[O-])cc1 | -2% | -9% | -1% | ? | -13% | 1%
Cc1cc(C)nc(/N=C(\N)Nc2ccc(S(=O)(=O)O)cc2)n1 | 21%[46.1 µM] | -4% | -1% | 9%[46.1 µM] | 65% | 8%
O=C(NCC1Cc2cccc(-c3nccs3)c2O1)c1ccnc(Cl)c1 (configuration not stated) | . | 10% | . | . | . | .
Cc1ccc(NC(=O)c2ccc3c(c2)OCCO3)cc1C | ? | 13µM* | ? | ? | 2% | -23%
COc1cccc(C(=O)NC(c2ccc(Cl)cc2)c2cc(Cl)c3cccnc3c2O)c1 (configuration not stated) | ? | -12% | . | . | 3% | .
O=C(NC(=S)/C(=C1\CCCCCN1)[N+](=O)[O-])c1ccccc1 | ? | 13µM* | -23% | ? | . | -14%
Cc1cccc(N(C(=O)c2nsc(Cl)c2Cl)C(C(=O)NC2CCCC2)c2ccc(O)cc2)c1C (configuration not stated) | 7.3µM* | -6% | ? | ? | -3% | 0%
N#CC1=C(N)Oc2c(ccc3cccnc23)C1c1cccnc1 (configuration not stated) | ? | -21% | 3.5µM* | ? | 20µM* | -9%
Cc1sc2ncnc(N/N=C/c3cccc(O)c3)c2c1C | 28% | -5% | ? | 3.2µM* | 1% | 8%
O=C(/C=C/c1ccco1)NC1=NCCS1 | ? | 0% | 9% | 5% | 45µM* | -1%
Cc1ccc(CNC(=O)c2ccc(CS(=O)(=O)Cc3ccc(C)cc3)o2)cc1 | -26%[46.1 µM] | -22% | . | . | 6% | .
COc1ccc(N(C)S(=O)(=O)c2cccc(C(=O)Nc3ccc(N4CCOCC4)cc3)c2)cc1 | . | ? | ? | . | -3% | -14%
O=C(O)CN(CC(=O)O)CC1=CC2C(=CC1=O)Oc1cc(O)c(CN(CC(=O)O)CC(=O)O)cc1C21OC(=O)c2ccccc21 (configuration not stated) | . | -1% | . | . | . | .
CCOc1ccccc1N(CC(=O)N1CCOCC1)S(=O)(=O)c1ccc(SC)cc1 | 5.6µM* | 83% | 10% | ? | -2% | 7%
CCc1ccc(NC(=O)CC2C(=O)N(c3cccc(OC)c3)C(=O)N2Cc2ccco2)cc1 (configuration not stated) | ? | -8% | . | . | 40µM* | .
CCN(CC)c1ccc(NC(=O)C(Cc2ccccc2)NS(=O)(=O)c2ccc(Br)s2)c(C)c1 (configuration not stated) | 1%[46.1 µM] | 28% | . | 13%[46.1 µM] | -5% | .
CC(Oc1cc(-n2cnc3ccc(OC4CCN(C)CC4)cc32)sc1C(N)=O)c1ccccc1Cl (configuration not stated) | 0.2µM* | . | . | . | . | .
CCOC(=O)C1CCC(CN(Cc2ccc(OC)cc2)S(=O)(=O)c2ccc(C)cc2)CC1 (configuration not stated) | -25%[46.1 µM] | 0% | . | . | 7% | .
